Assay [1] can be described thus: qHTS assay to test for compound auto fluorescence at 535 nm (green) in HEK293 cells (AID 720680). A general note: Quantitative high-throughput screening tests each substance at several concentrations.
The nature of assay [2]: qHTS assay to test for compound auto fluorescence at 460 nm (blue) in HEK293 cell free culture (AID 720681). In short, it runs like this: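 Compounds were added to cell-free DMEM with 10% FBS and fluorescence read directly. The blue channel used 405 nm excitation and 460 nm emission, with triamterene as the reference fluorophore.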
Assay [3] in a line: qHTS assay to test for compound auto fluorescence at 535 nm (green) in HEK293 cell free culture (AID 720682). The method in brief: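 Using fluorescein as calibrant, autofluorescence was quantified at 485/535 nm in cell-free DMEM containing 10% FBS after pintool addition of compound or vehicle.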
Assay [4] can be described thus: qHTS assay to test for compound auto fluorescence at 590 nm (red) in HEK293 cell free culture (AID 720683). In short, it runs like this:
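Cell-free wells of DMEM with 10% FBS received compound, and intrinsic fluorescence was read at excitation/emission 540/590 nm. Values expressed as equivalence to Rose Bengal sodium.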

The nature of assay [5]: qHTS assay to test for compound auto fluorescence at 590 nm (red) in HepG2 cell free culture (AID 720684). The method in brief: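 Rose Bengal sodium served as the reference for red signal. Test compounds were dispensed into serum-containing MEM (10% FBS) without cells, and plates were read at 540/590 nm.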
Assay [6] can be described thus: qHTS assay to test for compound auto fluorescence at 460 nm (blue) in HepG2 cell free culture (AID 720685). The method in brief:
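Cell-free plates of MEM plus 10% FBS received 23 nL compound or DMSO vehicle; blue-channel (405/460 nm) intensity scored against triamterene as reference fluorophore.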

A short description of assay [7]: qHTS assay to test for compound auto fluorescence at 535 nm (green) in HepG2 cell free culture (AID 720686).
Assay [8] can be described thus: qHTS assay to test for compound auto fluorescence at 460 nm (blue) in HepG2 cells (AID 720687). The method in brief: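 HepG2 cells in MEM with 10% FBS, attached overnight at 37 C, were exposed to compound or DMSO for 1 hr at 37 C, 5% CO2. Blue fluorescence was read at 405/460 nm, with triamterene as reference fluorophore.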
Assay [9] deals with Glucocorticoid receptor (Homo sapiens) (UniProt P04150). The assay can be described thus: qHTS assay to identify small molecule agonists of the glucocorticoid receptor (GR) signaling pathway (AID 720691; active means well fitted activation curve with a large enough effect in the signal ratio in the repeat runs, not every such curve was filed as active; inconclusive means weak or mixed curves, or effect the other way; inactive means no such curve, though single readings can be large or run the other way; the % refers to the signal ratio; further: potency means the concentration at half of the fitted maximal effect). The following applies: GR-bla HeLa, beta-lactamase reporter ratio, 18 h; activation: at 62.4 µM (top of the series). The method in brief: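 Agonist-mode qHTS in HeLa cells stably expressing a glucocorticoid-response-element beta-lactamase reporter. Fluorescence intensity read with FRET substrate (2 h, room temperature) after 18 h compound treatment at 37 C.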

Activity calls are given as the source filed them. Unless noted, the call rests on the fitted dose curve; in most records, active means well fitted curve in the direction sought with a large enough effect in the repeat runs; inconclusive means weak or mixed curves; inactive means flat fitted curve, though single readings scatter.

Chain of Glucocorticoid receptor (Homo sapiens) (P04150 whole entry, looked up): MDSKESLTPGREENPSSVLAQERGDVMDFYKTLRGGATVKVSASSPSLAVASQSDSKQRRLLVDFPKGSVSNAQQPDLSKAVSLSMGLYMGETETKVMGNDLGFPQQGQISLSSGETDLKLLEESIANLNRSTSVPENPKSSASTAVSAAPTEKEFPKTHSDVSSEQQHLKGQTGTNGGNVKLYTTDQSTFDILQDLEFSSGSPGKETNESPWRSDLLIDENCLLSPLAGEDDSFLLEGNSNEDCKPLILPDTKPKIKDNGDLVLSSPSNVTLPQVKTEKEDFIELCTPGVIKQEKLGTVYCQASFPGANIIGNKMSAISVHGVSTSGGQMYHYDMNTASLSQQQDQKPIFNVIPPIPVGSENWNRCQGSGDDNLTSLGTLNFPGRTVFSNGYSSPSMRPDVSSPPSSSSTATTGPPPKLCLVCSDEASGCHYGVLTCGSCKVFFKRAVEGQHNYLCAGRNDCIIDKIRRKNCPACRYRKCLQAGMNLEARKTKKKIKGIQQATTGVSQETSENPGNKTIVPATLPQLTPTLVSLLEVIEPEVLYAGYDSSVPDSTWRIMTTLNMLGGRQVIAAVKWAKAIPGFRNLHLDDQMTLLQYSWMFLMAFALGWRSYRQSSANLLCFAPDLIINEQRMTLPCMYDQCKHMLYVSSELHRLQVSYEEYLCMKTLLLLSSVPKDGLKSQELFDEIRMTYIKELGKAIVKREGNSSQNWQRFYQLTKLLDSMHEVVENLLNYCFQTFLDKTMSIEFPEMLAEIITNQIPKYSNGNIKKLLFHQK

On to `CNC(C)[C@@H]1CC[C@@H](N)[C@@H](O[C@H]2[C@H](O)[C@@H](O[C@H]3OC[C@](C)(O)[C@H](NC)[C@H]3O)[C@H](N)C[C@@H]2N)O1` (some centres undefined), for which the Potency entry in [1], in assay [2], in [3], in assay [4], in assay [5] and in assay [7] was “inactive” each time. For the same compound, the outcome in assay [6] and in assay [8] was inactive.

Regarding `O=C(O)c1nc(=O)[nH]c(=O)[nH]1`, the Potency entry in [1], in assay [2], in assay [3], in assay [4], in [5] and in assay [7] was “inactive” in each case. Further, the Potency result in assay [9] was “inactive”. Moreover, the call in assay [6] and in [8] was inactive.

`CCCCOC(=O)C(=O)Nc1cccc(-c2nn[nH]n2)c1`: the Potency result in assay [1], in assay [2], in assay [3], in assay [4], in [5] and in assay [7] was “inactive” throughout. Besides, the compound was called inactive in assay [6] and in assay [8].

For `O=C(O)c1ccc(NC(=O)[C@H](Cc2ccc(O)cc2)NC(=O)c2ccccc2)cc1`, the Potency entry in [1], in assay [2], in [3], in assay [4], in assay [5] and in assay [7] was “inactive” throughout. Further, the call in assay [6] and in assay [8] was inactive.

For `COc1cc(-c2ccc(-[n+]3nc(-c4ccccc4)nn3-c3ccc([N+](=O)[O-])cc3)c(OC)c2)ccc1-[n+]1nc(-c2ccccc2)nn1-c1ccc([N+](=O)[O-])cc1`, the Potency result in assay [1], in [2], in [3], in assay [4], in assay [5] and in [7] was “inactive” throughout. Further, the compound was called inactive in assay [6] and in assay [8].

Regarding `O=C(COc1ccc(Cl)cc1)OCCNC12CC3CC(CC(C3)C1)C2`, the Potency result in assay [1], in assay [2], in assay [3], in assay [4], in assay [5] and in assay [7] was “inactive” in each case. For the same compound, the compound was classed as inactive in assay [6] and in assay [8].

Consider `CCCC(=O)O[C@]1(C(=O)COC(=O)CC)[C@@H](C)C[C@H]2[C@@H]3CCC4=CC(=O)C=C[C@]4(C)[C@@]3(F)[C@@H](O)C[C@@]21C`, for which the Potency entry in assay [1], in assay [2], in assay [3], in assay [4], in assay [5] and in assay [7] was “inactive” in each case. Further, the call in assay [6] and in assay [8] was inactive.

Regarding `CC(C)C(=O)OCC(=O)[C@@]12O[C@H](C3CCCCC3)O[C@@H]1C[C@H]1[C@@H]3CCC4=CC(=O)C=C[C@]4(C)[C@H]3[C@@H](O)C[C@@]12C`, the Potency entry in [1], in [2], in assay [3], in assay [4], in assay [5] and in assay [7] was “inactive” throughout. Further, the outcome in [6] and in assay [8] was inactive.

As to `C=CC1=C(C)C2=CC3=NC(=C(CC(=O)[O-])C4=NC(=C(C)C4=C([O-])[O-])C=c4[n-]c(c(C)c4CC)=CC1=N2)C(CCC(=O)[O-])C3C.[Cu+2].[Na+].[Na+].[Na+]` (centres undefined), the Potency result in assay [1], in assay [2], in assay [3], in assay [4], in assay [5] and in assay [7] was “inactive” each time. The Potency entry in assay [9] was “inactive”. Moreover, the call in [6] and in assay [8] was inactive.

With `C=C1c2c(Cl)ccc(O)c2C(O)=C2C(=O)[C@]3(O)C(O)=C(C(N)=O)C(=O)[C@@H](N(C)C)[C@@H]3[C@@H](O)[C@H]12`, the Potency entry in assay [1], in assay [2], in assay [3], in [4], in [5] and in [7] was “inactive” in each case. In assay [9], the Potency entry is “inactive”. Besides, the compound was called inactive in [6] and in assay [8].

Turning to `OCC(O)CO`, the Potency entry in assay [1], in assay [2], in assay [3], in assay [4], in assay [5] and in assay [7] was “inactive” in each case. Also, the compound was classed as inactive in assay [6] and in [8].

Take `O=C(O)CCC/C=C\C[C@@H]1[C@@H](/C=C/[C@@H](O)COc2cccc(Cl)c2)[C@H](O)C[C@@H]1O`: the Potency entry in assay [1], in [2], in assay [3], in [4], in assay [5] and in assay [7] was “inactive” each time. Further, the call in assay [6] and in [8] was inactive.

On to `C=C1CC[C@@H]2[C@](C)(CO)[C@H](O)CC[C@@]2(C)[C@@H]1C/C=C1/C(=O)OC[C@H]1O`, for which the Potency result in [1], in [2], in assay [3], in assay [4], in assay [5] and in [7] was “inactive” in each case. Besides, the compound was called inactive in assay [6] and in [8].

Turning to `Cc1ccccc1`, the Potency result in [1], in assay [2], in assay [3], in [4], in assay [5] and in [7] was “inactive” each time. Further, the compound was called inactive in assay [6] and in assay [8].

Regarding `O=C(NNCNNC(=O)c1ccncc1)c1ccncc1`, the Potency entry in assay [1], in assay [2], in assay [3], in [4], in assay [5] and in assay [7] was “inactive” each time. The compound was called inactive in assay [6] and in assay [8].

As for `CCCc1nc(C(C)(C)O)c(C(=O)OCc2oc(=O)oc2C)n1Cc1ccc(-c2ccccc2-c2nn[nH]n2)cc1`, the Potency result in assay [1], in assay [2], in [3], in [4], in assay [5] and in assay [7] was “inactive” each time. Moreover, the outcome in [6] and in assay [8] was inactive.

For the compound `CC[C@@]1(O)C[C@H](O[C@H]2C[C@H](N(C)C)[C@H](O[C@H]3C[C@H](O)[C@H](O[C@H]4CCC(=O)[C@H](C)O4)[C@H](C)O3)[C@H](C)O2)c2c(cc3c(c2O)C(=O)c2c(O)cccc2C3=O)[C@H]1C(=O)OC`, the Potency result in assay [1], in assay [2], in assay [3], in [4], in assay [5] and in [7] was “inactive” throughout. The outcome in assay [6] and in assay [8] was inactive. Besides, the Potency in [9] is 10.7 µM [inconclusive] (active).

On to `CCCCC[C@H](O)/C=C/[C@@H]1[C@H]2C/C(=C/CCCC(=O)O)O[C@H]2C[C@H]1O`, for which the Potency entry in assay [1], in assay [2], in [3], in assay [4], in [5] and in assay [7] was “inactive” in each case. Moreover, the call in assay [6] and in [8] was inactive.

Consider `C[C@]12CC[C@@H]3c4ccc(O)cc4CC[C@H]3[C@@H]1CC[C@@H]2OP(=O)(O)O`, for which the Potency result in [1], in assay [2], in [3], in assay [4], in assay [5] and in assay [7] was “inactive” throughout. The compound was classed as inactive in assay [6] and in assay [8].

For `CNC[C@@H]1CC[C@@H](N)[C@@H](O[C@H]2[C@H](O)[C@@H](O[C@H]3OC[C@](C)(O)[C@H](NC)[C@H]3O)[C@H](N)C[C@@H]2N)O1`, the Potency result in assay [1], in [2], in assay [3], in assay [4], in [5] and in assay [7] was “inactive” throughout. Further, the result in [6] and in assay [8] was inactive.

The values above are taken from PubChem BioAssay (Tox21).
